About 83,000 compounds went through this panel and 20% of them were active in at least one assay; those are over-represented in the sample as a whole.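 Results are percent growth after 48 hours of single-concentration exposure. 100 means growth as in untreated cells, lower positive values show inhibition; negative values down to -100 show cell death.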 The source made the active and inactive calls. Rule for the calls: active = growth percent below 10; inactive = the rest.

For 35 molecules, growth results are on record in PubChem BioAssay (NCI).

This assay deals with MALME-3M melanoma. The assay can be described thus: NCI-60 one-dose screen, 48 h (100 = growth as untreated, 0 = no growth, -100 = all killed). The following applies: 10 µM unless noted.
Turning to `COC(=O)C[C@](O)(CCCC(C)(C)O)C(=O)O[C@H]1C(OC)=C[C@@]23CCCN2CCc2cc4c(cc2[C@@H]13)OCO4`, the growth was -43.8% (active).
Regarding `COc1cc(/C=C2\C(=N)N=C(SCc3nc4ccccc4[nH]3)NC2=O)ccc1O`, the growth is 91.1% (inactive).
As to `N/C(=N\N=C\c1ccc([N+](=O)[O-])cc1)c1c(N)nc(=S)[nH]c1-c1ccc(Cl)cc1Cl`, the growth is 73% (inactive).
To `CC1(c2cc3cc(Cl)ccc3oc2=O)NC(=O)c2c(/C=C/C(=O)OC3CC4CCC3(C)C4(C)C)cccc2N1` (stereo not given) belongs 84.6% (inactive); to `O=C(N=Nc1c(O)[nH]c2ccc(Cl)cc12)c1ccc2nc(-c3ccccc3)[nH]c2c1`, 8.71% (active); to `O=C(O)c1cccc(-c2ccc(/C=N/NC(=O)c3[nH]c4ccc(Br)cc4c3-c3ccccc3)o2)c1`, 55.2% (inactive).
To `CC1(C)CC[C@]2(C(=O)Nc3ccccc3)CC[C@]3(C)C(=CCC4[C@@]5(C)C[C@@H](O)[C@H](O)[C@@](C)(CO)C5CC[C@]43C)C2C1` (stereo not given in full) belongs 73.9% (inactive).
On to `O=c1[nH]c2ccccc2cc1CSc1cccc(Nc2nccc(-c3ccc4ccccc4c3)n2)c1`, for which the growth was 92% (inactive).
To `Clc1cccc(N/N=C/c2c[nH]c3ccc(Br)cc23)n1` belongs 39% (inactive).
For the molecule `CSc1ccc(NC(=O)c2ccc3nnn(/C(C#N)=C/c4ccccn4)c3c2)cc1`, the growth was -94.6% (active).
The same measure for `Cc1c(C(=O)NNC(=O)c2ccc(Cl)cc2)nnn1-c1ccc(Cl)cc1`: 86.9% (inactive); for `CN(C)c1nc(NCCNS(=O)(=O)c2ccc(C(=O)/C=C/c3ccc(F)cc3)cc2)nc(Nc2ccc(F)cc2)n1`: -83.3% (active); for `CNC(=O)c1cc(Oc2ccc3nc(NC(=O)Nc4cccc(OC(F)(F)F)c4)sc3c2)ccn1`: -25.2% (active).
Regarding `CC(C)(C)OC(=O)/C=C/c1cccc2c1C(=O)NC(C)(c1cc3cc(Cl)ccc3oc1=O)N2` (stereo not given), the growth was 51.2% (inactive).
As for `Cc1ccc(C2CC(c3ccc(S(=O)(=O)NCCNc4nc(Nc5ccc(F)cc5)nc(N(C)C)n4)cc3)=Nc3c(N)nc(N)nc3N2)cc1` (stereo not given), the growth was 54.3% (inactive).
In the case of `CC1=C(C(=O)OC(C)C)C(c2cccc(O)c2)NC(=S)N1` (stereo not given), the growth is 92.7% (inactive).
The same measure for `C[C@H](Nc1nc(NCCc2ccccc2)nc2ccccc12)c1ccccc1`: -91.7% (active); for `COc1ccc(-c2c(Nn3cnnn3)no[n+]2[O-])cc1`: 62.2% (inactive); for `Cn1cc(NC(=O)c2cc(NC(=O)c3ccc(C#Cc4ccccc4)cc3)cn2C)cc1C(=O)NCCCN1CCOCC1`: -84.8% (active).
Take `COc1cc(NC(=O)c2cccc(C3CCc4c(cc(OC)c(OC)c4OC)O3)c2)cc(OC)c1OC` (stereo not given): the growth was 21% (inactive).
`COc1ccc(-c2nnc3ccc(N/N=C/c4ccc(C)cc4)nn23)cc1`: the growth is 91.3% (inactive).
`Cc1ccc(-n2c(-c3cc4ccccc4nc3Cl)noc2=O)cc1`: the growth is 93.3% (inactive).
As for `CC(=O)Oc1ccccc1C(=O)[Se]CC(=O)Nc1cccc(C(F)(F)F)c1`, the growth is -92.8% (active).
As to `N#Cc1c(-c2ccccc2Cl)cc(-c2ccc3ccccc3c2)[nH]c1=O`, the growth is 12.9% (inactive).
The same measure for `CCCCNC(=S)Nc1ccc(OCc2nc3ccccc3[nH]2)cc1`: 77.5% (inactive); for `COc1ccc(-c2nc3cc(C)ccc3n2CC(=O)N=Nc2c(O)[nH]c3ccccc23)cc1`: -60% (active); for `COc1ccc(-c2nc3ccc(C(=O)NN4C(=O)c5ccc([N+](=O)[O-])cc5C4=O)cc3[nH]2)cc1`: 87.9% (inactive).
To `O=c1oc2ccccc2cc1-c1csc(N=Nc2c(O)[nH]c3ccc(Cl)cc23)n1` belongs 96.2% (inactive); to `CN(C)c1ccnc(CNCCSC2(c3ccccc3)c3ccccc3C=Cc3ccccc32)c1`, -93.4% (active); to `COc1cc2c(c(OC)c1OC)C(=O)CC(c1cccc(NC(=O)c3cc(NC(=O)[C@@H](N)CO)ccc3C)c1)O2` (stereo not given in full), 103% (inactive).
Take `COc1ccc(C(=O)/C=C/c2c(F)cccc2Cl)cc1S(N)(=O)=O`: the growth was 12.7% (inactive).
For the molecule `O=C(Nc1cccc(-n2cnc3cc(-c4ccc(O)cc4)ccc32)c1)C1CC1`, the growth was 46.3% (inactive).
Consider `COc1ccc(C2(SCCNCc3cc(N(C)C)ccn3)c3ccccc3C=Cc3ccccc32)cc1`, for which the growth is -1.5% (active).
`N/C(=N\c1nc2ccccc2s1)NC(=O)Nc1ccccc1Br`: the growth is -12.5% (active).
Take `COc1ccc(C2=NN(c3ccccc3)C(c3ccc(OC)c(OCc4ccccc4)c3)C2)cc1OC` (stereo not given): the growth was 92.6% (inactive).
